Assay [1] addresses Lysosomal acid glucosylceramidase (Homo sapiens) (UniProt P04062). The experiment in a line: Glucocerebrosidase-p2 (AID 348; in the data active means potency below about 10 µM; further: potency means the concentration at half of the fitted maximal effect). The note with it: purified GBA, blue fluorogenic substrate, 40 min. The method, boiled down:
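Normal human glucocerebrosidase (0.2 nM) with blue fluorogenic substrate (80 uM final) in citrate/phosphate pH 5.9 with 10mM sodium taurocholate, 0.01% tween-20; 40 min RT, NaOH/glycine stop; fluorescence Ex 365/Em 440; AC50 from a titration from 0.6 nM upwards.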

Assay [2] can be described thus: AP1 Signaling Pathway (AID 357).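 Further: ME-180 reporter cells stimulated with EGF at its EC50 level; on the % scale 0 is the no-effect control and ±100 the full control effect.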 Particulars: ME-180 AP-1-bla reporter, EGF-induced, beta-lactamase ratio, 5 h; at 7.69 µM (top of the series) unless noted. The method, boiled down: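 Beta-lactamase reporter under AP-1 response element, ME-180 background. Stimulus: EC50 EGF. Compound exposure 5 h, 37 °C. Detection: CCF4, 2.5 h RT, 460/530 nm. Values: AC50 from titration.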

The target in assay [3] is Cytochrome P450 1A2 (Homo sapiens) (UniProt P05177). Briefly: p450-cyp1a2 (AID 410; calls by dose curve; further: potency means the concentration at half of the fitted maximal effect;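 on activity change, negative = inhibition: -100% = full effect of reference inhibitor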). Particulars: recombinant CYP1A2, luciferin-ME demethylation, luminescence; series mostly up to 57 µM. A digest of the protocol:
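Luminescent demethylation readout: Luciferin-ME (100uM, equal to Km) turned over by 20nM CYP1A2 for 60 min at room temperature after NADPH regeneration addition, following 10 min compound preincubation. Normalization used 57 uM furafylline as full inhibition.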

Assay [4] can be described thus: Stat Signaling Pathway (AID 446).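 Further: ME-180 cervical cancer cells given 40 pM IL-6 alongside compound; SIE-controlled beta-lactamase reporter measured as 460/530 nm FRET emission ratio; on the % scale 0 is the no-effect control and ±100 the full control effect.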 The note with it: ME-180 SIE beta-lactamase reporter, IL-6 stimulated, 5 h; at 7.69 µM (top of the series) unless noted. A digest of the protocol:
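Overnight-plated ME-180 cells bearing a STAT Inducible Element beta-lactamase reporter; 5 h co-exposure to compound and 40 pM IL-6; values normalized to 300 pM IL-6 and 125 nM JAK inhibitor controls.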

In assay [5] the target is Glucocorticoid receptor (Homo sapiens) (UniProt P04150). Briefly: GR-EFC Redistribution (AID 451; calls by dose curve; further: potency means the concentration at half of the fitted maximal effect). Particulars: CHO-K1 GR-EFC translocation, beta-gal luminescence, 2 h. The method, boiled down:
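CHO-K1 cells expressing nuclear EA and GR-ED fragments of b-gal; compounds titrated up to 46 uM final, 2 h at 37 C. GR nuclear translocation read as complemented b-gal luminescence after 1 h RT detection.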

Assay [6] deals with Mitogen-activated protein kinase 10 (Mus musculus) (UniProt Q61831). Briefly: JNK3 AlphaScreen Assay (AID 530).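 Further: kinase came from lysate of stimulated human HepG2 cells; signal reports phosphorylation of biotinylated GST-cJun 1-79 at Ser73 with 10 µM ATP; on the % scale 0 is the no-effect control and ±100 the full control effect.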 Particulars: JNK3 lysate, c-Jun phosphorylation; series mostly up to 57.1 µM. The method, boiled down:
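Activity was read by AlphaScreen after JNK3-containing HepG2 lysate (cytokine pre-activated) phosphorylated biotinylated GST-cJun with 10 uM ATP at room temperature. Phospho-Ser73 cJun antibody with Protein-A acceptor beads provided detection.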
Background: Alpha assays give light when donor and acceptor beads are brought close together.

Assay [7] addresses 3',5'-cyclic-AMP phosphodiesterase 4B (Homo sapiens) (UniProt Q07343). Briefly: qHTS Assay for Inhibitors of PDE-IV (AID 607; active means well fitted activation curve with a large enough effect in the main read-out, with a control signal flat, not every such curve was filed as active; further: % of control where 0% means no effect). The note with it: HEK293 ACTOne CNG channel cells, membrane potential fluorescence; series mostly up to 22.9 µM. A digest of the protocol: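 Live HEK293 cells with a modified cyclic nucleotide-gated (CNG) channel report intracellular cAMP via membrane-potential dye fluorescence (ex 535/em 590 nm). Endogenous PDE-IV was targeted. Compounds were tested at up to 22.9 uM final; RO 20-1724 100 uM served as control.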
(Quantitative high-throughput screening tests each substance at several concentrations.)

A short description of assay [8]: qHTS Assay for Lipid Storage Modulators (AID 1519; calls by dose curve). Particulars: Drosophila S3 cells, BODIPY lipid droplet/cell ratio, laser cytometry, cells loaded with oleic acid; for activity change, negative = inhibition: at 57.5 µM (top of the series). A digest of the protocol:
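Cells seeded at 5,000 per well were treated with compounds over a concentration series and loaded with oleic acid (400 uM, as added). Lipid droplet fluorescence (488 nm excitation, 500-530 nm channel) was read by laser-scanning cytometry and normalized to 20 uM Triacsin C.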

The nature of assay [9]: Primary qHTS for small molecule stabilizers of the endoplasmic reticulum resident proteome: Secreted ER Calcium Modulated Protein (SERCaMP) assay (AID 1508630; active means well fitted curve in the direction sought with a large enough effect; an effect the other way counts as inactive or inconclusive; further: on the % scale 0 is the no-effect control and ±100 the full control effect). The note with it: SH-SY5Y GLuc-SERCaMP (Gaussia luciferase released on ER calcium loss) secretion, thapsigargin, luminescence; series mostly up to 38.4 µM. A digest of the protocol:
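The SH-SY5Y reporter protocol was run at 3 concentrations up to 38.3 uM (primary) or 11 concentrations (follow-up): 16 h compound, 100 nM thapsigargin for 4 h, then extracellular luciferase luminescence.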

The target in assay [10] is Cytochrome P450 2C9 (Homo sapiens) (UniProt P11712). Briefly: qHTS Assay for Inhibitors and Substrates of Cytochrome P450 2C9 (AID 883; active means well fitted curve in the direction sought with a large enough effect; an effect the other way counts as inactive or inconclusive; further: potency means the concentration at half of the fitted maximal effect; nearly all actives have a fitted effect of over 60% in size). The note with it: recombinant CYP2C9, luciferin-H luminescence, 60 min; series mostly up to 57.1 µM. The method, boiled down:
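Signal: luciferase luminescence reporting luciferin produced by CYP2C9. Conditions: 10nM enzyme, Luciferin-H 100uM at KM, 25mM KPO4, 37C, 60 min NADPH-driven reaction. Reference: 57uM sulphaphenazole as 100% inhibition.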

The target of assay [11] is Cytochrome P450 3A4 (Homo sapiens) (UniProt P08684). Briefly: qHTS Assay for Inhibitors and Substrates of Cytochrome P450 3A4 (AID 884; active means well fitted curve in the direction sought with a large enough effect; an effect the other way counts as inactive or inconclusive; further: potency means the concentration at half of the fitted maximal effect; nearly all actives have a fitted effect of over 50% in size). Particulars: recombinant CYP3A4, Luciferin-PPXE luminescence; series mostly up to 57.1 µM. The method, boiled down: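 Luminescent readout of luciferin produced by CYP3A4 (20 nM) dealkylation of Luciferin-PPXE, 25 uM (its KM). NADPH-driven reaction ran 60 min at RT after 10 min compound preincubation; data scaled to 57 uM ketoconazole as 100% inhibition.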

Assay [12] has the same target. The experiment in a line: qHTS Assay for Activators of Cytochrome P450 3A4 (AID 885; active means well fitted curve in the direction sought with a large enough effect; an effect the other way counts as inactive or inconclusive; further: nearly all actives have a fitted effect of over 65% in size). Particulars: recombinant CYP3A4, Luciferin-PPXE luminescence, 60 min; series mostly up to 57.1 µM. The method, boiled down:
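Using 20nM recombinant human CYP3A4 in potassium phosphate (200mM), substrate Luciferin-PPXE at 25uM, luminescent luciferin detection followed a 60-min RT NADPH reaction; data scaled to 57 uM ketoconazole.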

Assay [13] addresses Glucocorticoid receptor (Homo sapiens) (UniProt P04150). The experiment in a line: GR-GFP Redistribution (AID 450;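 active means compounds whose dose series gives a full or clear partial fitted curve of increased nuclear translocation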; further: potency means the concentration at half of the fitted maximal effect). Particulars: U2OS GR-GFP nuclear translocation, laser cytometry, 2 h.
A short description of assay [14]: Confirmation and Secondary Assay for Modulators of Hemoglobin Beta Chain Splicing at IVS2 705 locus (AID 930; active means well fitted curve in the direction sought with a large enough effect; an effect the other way counts as inactive or inconclusive;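 further: HeLa cells stably expressing the EGFP-705 splicing reporter; GFP fluorescence per well restored by corrected splicing of the IVS2-705 intron in EGFP; % of control where 0% means no effect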). The note with it: HeLa EGFP-705 splicing reporter, GFP fluorescence, 48 h; series mostly up to 38.3 µM. A digest of the protocol: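 First, HeLa EGFP-705 cells are seeded at 500/well in Optimem with 2% FCS and left overnight. Next, compound or DMSO is added for 2 days. Finally wells are laser-scanned and total peak GFP intensity scored.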

Assay [15] has as its target Ubiquitin carboxyl-terminal hydrolase 1 (Homo sapiens) (UniProt O94782). Briefly: Inhibitors of USP1/UAF1: Pilot qHTS (AID 504865; active means well fitted curve in the direction sought with a large enough effect; an effect the other way counts as inactive or inconclusive;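 further: rhodamine fluorescence freed from ubiquitin-rhodamine substrate followed over time; top concentration of the series differs between compounds; on the % scale 0 is the no-effect control and ±100 the full control effect; nearly all actives have a fitted effect of over 35% in size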). Particulars: purified USP1/UAF1, Ub-rhodamine cleavage fluorescence; series mostly up to 54.9 µM. The method, boiled down:
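USP1/UAF1 complex at 1 nM preincubated 15 min at room temperature with compound, then Ub-Rho substrate added at 150 nM final. Fluorescence (480/540 nm) read kinetically in 50 mM HEPES pH 7.8, 0.5 mM EDTA, 1 mM TCEP, 0.1 mg/ml BSA, 0.01% Tween-20.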

Assay [16] deals with Cytochrome P450 2D6 (Homo sapiens) (UniProt P10635). Briefly: qHTS Assay for Inhibitors and Substrates of Cytochrome P450 2D6 (AID 891; active means well fitted curve in the direction sought with a large enough effect; an effect the other way counts as inactive or inconclusive; further: potency means the concentration at half of the fitted maximal effect; nearly all actives have a fitted effect of over 60% in size). Particulars: recombinant CYP2D6, luciferin-ME EGE luminescence; series mostly up to 57.1 µM. The method, boiled down: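 Luminescent read-out of luciferin formed by 5 nM human CYP2D6 demethylating 30 uM Luciferin-ME EGE (Km level) over 60 min at room temperature after NADPH regeneration addition. Data normalized to full inhibition by 1.43 uM quinidine.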

A short description of assay [17]: qHTS Assay for Identification of Small Molecule Agonists for Hypoxia Response Element Signaling Pathway (AID 914; active means well fitted activation curve with a large enough effect in the signal ratio, with a control signal flat, not every such curve was filed as active; the % refers to the signal ratio; further: % of control where 0% means no effect). Particulars: ME-180 (cervical carcinoma) HRE-bla reporter, beta-lactamase ratio, CoCl2, 17 h; activation: stronger effect = higher value. A digest of the protocol:
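Positive modulation of EC50 CoCl2-induced hypoxia response element signaling is measured in ME-180 cells with a beta-lactamase reporter. Compounds are titrated, incubation runs 17 hours, and %Activity derives from the blue/green ratio.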

The mark [18] stands for this setting: measured here: cell count channel max response.
[19] abbreviates: measured here: lipid channel max response.

Results filed as inconclusive are left out. Activity calls are given as the source filed them. Unless noted, the call rests on the fitted dose curve; in most records, active means well fitted curve in either direction with a large enough effect (not every such curve was filed as active); inconclusive means small, poorly fitted or top-dose-only effect, or another doubt; inactive means flat fitted curve, though single readings scatter. Bounds are passed on as bounds.

Sequence of 3',5'-cyclic-AMP phosphodiesterase 4B (Homo sapiens) (Q07343 whole entry, looked up): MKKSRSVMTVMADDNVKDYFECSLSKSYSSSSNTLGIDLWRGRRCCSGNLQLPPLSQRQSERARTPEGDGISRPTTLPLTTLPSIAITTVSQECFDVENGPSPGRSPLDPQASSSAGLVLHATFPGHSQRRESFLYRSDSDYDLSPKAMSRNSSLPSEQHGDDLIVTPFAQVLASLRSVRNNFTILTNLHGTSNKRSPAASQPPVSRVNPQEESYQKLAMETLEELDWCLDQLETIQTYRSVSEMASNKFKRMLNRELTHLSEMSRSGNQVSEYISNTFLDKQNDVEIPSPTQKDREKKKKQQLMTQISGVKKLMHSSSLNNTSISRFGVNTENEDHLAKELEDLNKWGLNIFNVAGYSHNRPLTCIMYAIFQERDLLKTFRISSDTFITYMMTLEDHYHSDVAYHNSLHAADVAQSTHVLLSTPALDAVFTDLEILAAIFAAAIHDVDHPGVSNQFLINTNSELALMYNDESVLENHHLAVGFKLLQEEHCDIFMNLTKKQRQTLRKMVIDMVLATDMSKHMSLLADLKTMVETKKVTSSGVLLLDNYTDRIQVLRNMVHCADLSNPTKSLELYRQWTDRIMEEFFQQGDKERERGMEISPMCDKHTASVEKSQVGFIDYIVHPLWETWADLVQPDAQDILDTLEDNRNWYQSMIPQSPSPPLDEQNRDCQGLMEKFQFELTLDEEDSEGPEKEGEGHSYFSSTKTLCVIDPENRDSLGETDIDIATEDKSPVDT
Sequence of Glucocorticoid receptor (Homo sapiens) (P04150 whole entry, looked up, the tested form may be a part): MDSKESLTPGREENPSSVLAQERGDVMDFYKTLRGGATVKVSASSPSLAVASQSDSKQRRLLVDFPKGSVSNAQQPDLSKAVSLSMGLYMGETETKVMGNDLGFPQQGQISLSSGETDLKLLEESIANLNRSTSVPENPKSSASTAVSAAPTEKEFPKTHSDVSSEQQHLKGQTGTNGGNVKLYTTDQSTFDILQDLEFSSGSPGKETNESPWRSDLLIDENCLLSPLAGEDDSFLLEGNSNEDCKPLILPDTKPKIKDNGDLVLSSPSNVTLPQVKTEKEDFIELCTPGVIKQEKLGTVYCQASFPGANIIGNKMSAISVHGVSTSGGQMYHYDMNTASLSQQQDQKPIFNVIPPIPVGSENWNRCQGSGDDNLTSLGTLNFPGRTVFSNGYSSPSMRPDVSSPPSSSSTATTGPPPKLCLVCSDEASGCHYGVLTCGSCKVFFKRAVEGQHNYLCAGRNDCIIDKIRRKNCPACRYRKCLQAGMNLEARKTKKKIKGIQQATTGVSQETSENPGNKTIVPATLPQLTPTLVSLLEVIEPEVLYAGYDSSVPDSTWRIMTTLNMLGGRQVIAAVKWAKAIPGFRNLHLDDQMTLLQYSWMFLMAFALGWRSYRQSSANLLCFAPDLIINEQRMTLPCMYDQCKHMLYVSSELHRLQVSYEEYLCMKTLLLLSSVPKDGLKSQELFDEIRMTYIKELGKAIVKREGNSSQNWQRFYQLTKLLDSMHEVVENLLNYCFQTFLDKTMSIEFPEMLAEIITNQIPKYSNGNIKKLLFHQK
Sequence of Cytochrome P450 2C9 (Homo sapiens) (P11712 whole entry, looked up): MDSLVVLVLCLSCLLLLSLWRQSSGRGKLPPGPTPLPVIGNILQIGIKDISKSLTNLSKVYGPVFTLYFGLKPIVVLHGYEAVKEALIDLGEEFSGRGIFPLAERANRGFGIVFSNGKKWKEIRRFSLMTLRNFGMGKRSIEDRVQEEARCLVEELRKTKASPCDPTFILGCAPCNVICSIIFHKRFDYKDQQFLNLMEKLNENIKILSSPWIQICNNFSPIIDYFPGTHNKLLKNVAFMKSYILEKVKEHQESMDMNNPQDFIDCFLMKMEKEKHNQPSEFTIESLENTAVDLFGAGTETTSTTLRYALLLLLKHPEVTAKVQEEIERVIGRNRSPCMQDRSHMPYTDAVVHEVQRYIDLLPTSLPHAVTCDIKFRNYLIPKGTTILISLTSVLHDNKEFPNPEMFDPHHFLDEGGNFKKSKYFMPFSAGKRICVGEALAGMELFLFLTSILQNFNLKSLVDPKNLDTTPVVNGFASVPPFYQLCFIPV
Sequence of Cytochrome P450 1A2 (Homo sapiens) (P05177 whole entry, looked up): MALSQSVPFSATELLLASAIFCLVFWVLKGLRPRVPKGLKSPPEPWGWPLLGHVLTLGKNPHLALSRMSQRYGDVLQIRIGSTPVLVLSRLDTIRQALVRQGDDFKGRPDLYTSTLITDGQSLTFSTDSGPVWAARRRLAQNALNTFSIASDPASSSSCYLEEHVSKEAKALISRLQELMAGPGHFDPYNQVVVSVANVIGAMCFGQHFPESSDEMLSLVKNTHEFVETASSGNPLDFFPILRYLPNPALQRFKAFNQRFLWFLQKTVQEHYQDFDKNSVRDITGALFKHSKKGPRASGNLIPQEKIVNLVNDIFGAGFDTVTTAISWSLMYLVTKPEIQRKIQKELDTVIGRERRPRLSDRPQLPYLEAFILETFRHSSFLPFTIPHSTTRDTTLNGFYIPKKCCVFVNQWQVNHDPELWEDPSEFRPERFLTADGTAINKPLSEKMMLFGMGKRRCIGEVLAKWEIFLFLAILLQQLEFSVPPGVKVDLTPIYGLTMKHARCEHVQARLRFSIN
Sequence of Lysosomal acid glucosylceramidase (Homo sapiens) (P04062 whole entry, looked up): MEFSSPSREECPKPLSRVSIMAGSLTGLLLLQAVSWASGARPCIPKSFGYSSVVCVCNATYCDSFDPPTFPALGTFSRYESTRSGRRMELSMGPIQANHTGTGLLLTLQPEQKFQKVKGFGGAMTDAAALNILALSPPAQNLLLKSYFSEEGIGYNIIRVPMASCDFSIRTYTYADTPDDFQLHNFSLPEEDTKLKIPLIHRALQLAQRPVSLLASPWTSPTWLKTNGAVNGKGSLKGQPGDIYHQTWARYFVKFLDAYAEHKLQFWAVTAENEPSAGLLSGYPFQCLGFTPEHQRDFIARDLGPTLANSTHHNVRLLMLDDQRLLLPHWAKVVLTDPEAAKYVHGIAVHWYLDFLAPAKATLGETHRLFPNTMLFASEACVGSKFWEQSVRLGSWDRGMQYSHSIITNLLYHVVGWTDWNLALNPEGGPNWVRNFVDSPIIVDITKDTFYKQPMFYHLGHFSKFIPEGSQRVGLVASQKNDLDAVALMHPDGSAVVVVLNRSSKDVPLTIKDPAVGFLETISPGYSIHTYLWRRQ
Sequence of Cytochrome P450 3A4 (Homo sapiens) (P08684 whole entry, looked up): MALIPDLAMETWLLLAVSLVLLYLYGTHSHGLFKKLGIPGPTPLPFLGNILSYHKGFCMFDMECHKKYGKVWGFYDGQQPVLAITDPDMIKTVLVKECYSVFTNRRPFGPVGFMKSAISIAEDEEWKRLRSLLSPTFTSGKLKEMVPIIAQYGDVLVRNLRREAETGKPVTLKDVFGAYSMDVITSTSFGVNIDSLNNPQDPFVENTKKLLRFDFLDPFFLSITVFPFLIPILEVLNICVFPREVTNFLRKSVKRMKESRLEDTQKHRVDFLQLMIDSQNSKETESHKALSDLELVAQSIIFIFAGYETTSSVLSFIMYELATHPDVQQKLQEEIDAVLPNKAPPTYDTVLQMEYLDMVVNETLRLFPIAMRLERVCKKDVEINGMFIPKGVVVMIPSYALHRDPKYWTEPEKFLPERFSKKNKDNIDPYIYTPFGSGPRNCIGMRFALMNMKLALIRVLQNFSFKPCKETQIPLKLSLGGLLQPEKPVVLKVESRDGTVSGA
Sequence of Ubiquitin carboxyl-terminal hydrolase 1 (Homo sapiens) (O94782 whole entry, looked up): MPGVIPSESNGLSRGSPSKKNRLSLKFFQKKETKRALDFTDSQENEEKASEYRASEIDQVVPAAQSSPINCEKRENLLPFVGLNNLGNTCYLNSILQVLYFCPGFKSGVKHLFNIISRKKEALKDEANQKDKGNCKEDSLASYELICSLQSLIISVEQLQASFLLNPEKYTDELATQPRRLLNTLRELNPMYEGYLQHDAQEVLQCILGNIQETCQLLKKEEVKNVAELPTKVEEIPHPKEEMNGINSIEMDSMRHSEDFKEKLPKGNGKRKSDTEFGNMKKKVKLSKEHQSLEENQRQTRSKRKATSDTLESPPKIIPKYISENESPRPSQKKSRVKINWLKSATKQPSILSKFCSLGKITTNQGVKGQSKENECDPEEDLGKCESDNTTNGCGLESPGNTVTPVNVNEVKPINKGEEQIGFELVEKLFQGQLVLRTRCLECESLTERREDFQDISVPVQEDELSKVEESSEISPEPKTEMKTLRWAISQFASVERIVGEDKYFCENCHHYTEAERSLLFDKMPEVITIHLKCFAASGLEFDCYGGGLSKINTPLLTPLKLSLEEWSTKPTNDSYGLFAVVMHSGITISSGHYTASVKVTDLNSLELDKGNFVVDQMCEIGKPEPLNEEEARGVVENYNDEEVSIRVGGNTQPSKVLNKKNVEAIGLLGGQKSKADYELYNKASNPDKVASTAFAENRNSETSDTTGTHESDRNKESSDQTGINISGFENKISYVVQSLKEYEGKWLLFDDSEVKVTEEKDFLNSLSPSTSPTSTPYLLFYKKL
Sequence of Cytochrome P450 2D6 (Homo sapiens) (P10635 whole entry, looked up): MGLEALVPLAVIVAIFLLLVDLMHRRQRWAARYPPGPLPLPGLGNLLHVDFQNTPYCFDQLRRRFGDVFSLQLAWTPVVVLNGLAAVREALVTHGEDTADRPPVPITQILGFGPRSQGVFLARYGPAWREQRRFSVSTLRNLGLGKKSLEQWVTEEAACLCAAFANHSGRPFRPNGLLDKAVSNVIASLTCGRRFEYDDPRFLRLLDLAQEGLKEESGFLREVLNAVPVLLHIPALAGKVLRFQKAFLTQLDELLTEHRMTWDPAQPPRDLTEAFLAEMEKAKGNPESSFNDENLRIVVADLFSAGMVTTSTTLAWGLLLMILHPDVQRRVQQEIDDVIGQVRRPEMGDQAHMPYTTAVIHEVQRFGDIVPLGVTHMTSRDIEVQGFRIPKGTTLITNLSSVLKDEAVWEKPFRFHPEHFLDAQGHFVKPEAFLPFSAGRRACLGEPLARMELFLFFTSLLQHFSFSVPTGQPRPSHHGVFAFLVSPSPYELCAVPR

Take `COCC(=O)N1CCC2(CCN(Cc3ccccc3OC)CC2)CC1`: the figures for the Potency in assay [1] and in assay [5] were > 11.4 µM (inactive) and > 46 µM (inactive), respectively. In addition, the activity change, negative = inhibition in assay [2] is -3.62% (inactive); in [8], -2.32% (inactive). In addition, the Potency result in assay [3], in assay [6] and in [7] was “inactive” each time. The activity, negative = inhibition in assay [4] was -4.34% (inactive). In addition, the max response in assay [8] (setting [18]) was -22.5%; in assay [8] (setting [19]), -24%. Also, in assay [9], the outcome was inactive.
On to `N#Cc1cccc(NC(=O)N2CCCC3(CCN(C(=O)c4ccco4)CC3)C2)c1`, for which the Potency in assay [1] is > 11.4 µM (inactive); in assay [3], 15.8 µM (active); in assay [5], > 46 µM (inactive); in [10], 3.98 µM (active); in assay [11], 5.01 µM (active). Also, the activity change, negative = inhibition in [2] was -14.7% (inactive); in assay [8], 7.75% (inactive). In addition, the activity, negative = inhibition in assay [4] is -1.77% (inactive). In addition, the Potency entry in assay [6], in assay [7] and in assay [12] was “inactive” throughout. Further, the results for the max response in assay [8] (setting [18]) and in assay [8] (setting [19]) were 5.8% and 16.6%, respectively. Besides, the result in assay [9] was inactive.
With `CN1CCC2(CC1)CCN(S(=O)(=O)c1ccccc1)CC2`, the Potency in [1] is > 11.4 µM (inactive); in assay [5] it was > 46 µM (inactive). For the same compound, the activity change, negative = inhibition in [2] is -4.78% (inactive); in assay [8] it was -2.86% (inactive). In addition, the Potency result in assay [3], in assay [6] and in assay [7] was “inactive” in each case. Moreover, in assay [4], the activity, negative = inhibition was -1.02% (inactive). Further, the max response in [8] (setting [18]) was determined as 8%; in assay [8] (setting [19]), 9.03%. In addition, the result in assay [9] was inactive.
Consider `O=C(c1cccc(F)c1)N1CCC2(CCN(Cc3ccncc3)CC2)CC1`, for which the Potency in [1] is > 11.4 µM (inactive); in assay [3] it was 12.6 µM (active); in assay [5] it was > 46 µM (inactive); in assay [10], 2.51 µM (active). Also, the activity change, negative = inhibition was -25.9% (inactive) in assay [2] and 2.27% (inactive) in [8]. In addition, the activity, negative = inhibition in assay [4] is -0.6% (inactive). For the same compound, the Potency entry in assay [6], in assay [7] and in [12] was “inactive” each time. The values for the max response in [8] (setting [18]) and in assay [8] (setting [19]) were 4.86% and 11.8%, respectively. Further, the outcome in assay [9] was inactive.
Regarding `CN(C)Cc1ccccc1-c1cncnc1NC1CC1`, the Potency was > 11.4 µM (inactive) in assay [1], 15.8 µM (active) in assay [3], > 46 µM (inactive) in [13] and > 46 µM (inactive) in [5]. Moreover, the activity change, negative = inhibition in assay [2] is -1.86% (inactive); in assay [8], 6.51% (inactive). Also, in assay [4], the activity, negative = inhibition is 2.98% (inactive). The Potency entry in assay [6], in [7], in [12] and in assay [15] was “inactive” throughout. For the same compound, the call in assay [14] and in assay [9] was inactive. The figures for the max response in assay [8] (setting [18]) and in assay [8] (setting [19]) were 18.3% and 22.5%, respectively.
For the compound `O=C(c1ccncc1)N1CCC2(CCCN(Cc3ccncc3)C2)CC1`, the Potency in assay [1] is > 11.4 µM (inactive); in assay [3] it was 6.31 µM (active); in assay [5], > 46 µM (inactive); in assay [10], 5.01 µM (active); in assay [11] it was 5.01 µM (active); in [16], 6.31 µM (active). Further, the values for the activity change, negative = inhibition in assay [2] and in assay [8] were -5.21% (inactive) and 2.08% (inactive), respectively. The activity, negative = inhibition in assay [4] is 4.83% (inactive). Further, the Potency result in assay [6], in assay [7] and in assay [12] was “inactive” throughout. For the same compound, in assay [17], the activation is 2.4% (inactive). Also, the max response in assay [8] (setting [18]) came out at 1.67%; in [8] (setting [19]), 8.27%. Further, the outcome in assay [9] was inactive.

The record behind these values is PubChem BioAssay (NCATS).
